In PubChem BioAssay (EPA / NIEHS):
Active and inactive are the calls of the source. The calls were made as follows: active = hit-call score of the fitted dose curve at least 0.9, where 1 is the maximum; inactive = score below 0.9.

Tests used:
Details in all cases: mRNA level, 48 h; actives raise or lower the signal
[1] = read-out: solute carrier (SLC22A1), SLC22A1 (gene 6580); test: LTEA_HepaRG_SLC22A1: Life Technologies and Expression Analysis (LTEA) Assay for solute carrier (SLC22A1) using HepaRG (AID 2283524);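 as to AC50: differentiated human HepaRG liver cells in serum-free induction medium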
How it was run: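 HepaRG (human liver line), 48 h dosing in serum-free induction medium; 8 conc., half-log down from 100 uM, 0.5% DMSO vehicle, duplicates. Endpoint: SLC22A1 mRNA, qRT-PCR, housekeeping-normalized; gain/loss fit vs DMSO.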

[2] = read-out: Pyruvate Dehydrogenase Kinase 4 (PDK4), PDK4 (gene 5166); test: LTEA_HepaRG_PDK4: Life Technologies and Expression Analysis (LTEA) Assay for Pyruvate Dehydrogenase Kinase 4 (PDK4) using HepaRG (AID 2283525)
How it was run: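 In this multiplexed human HepaRG expression assay, cells are treated 48 h with test chemicals across an eight-point range starting at 100 uM. PDK4 mRNA changes, normalized to ACTB/GAPDH/POLR2A, are fitted in both directions relative to vehicle.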

[3] = read-out: NAD(P)H dehydrogenase [quinone] 1 (NQO1), NQO1 (gene 1728); test: LTEA_HepaRG_NQO1: Life Technologies and Expression Analysis (LTEA) Assay for NAD(P)H dehydrogenase [quinone] 1 (NQO1) using HepaRG (AID 2283526)
How it was run: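 Human HepaRG hepatic cells received chemicals for 48 h in serum-free induction medium with 0.5% DMSO, up to 100 uM. Expression was assessed by TaqMan qRT-PCR against housekeeping controls and fitted bidirectionally against DMSO.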

[4] = read-out: Nuclear factor erythroid 2-related factor 2 (Homo sapiens) (UniProt Q16236); test: LTEA_HepaRG_NFE2L2: Life Technologies and Expression Analysis (LTEA) Assay for Nuclear factor erythroid 2-related factor 2 (NFE2L2) Transcription Factor using HepaRG (AID 2283527)
How it was run: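 Transcript level of NFE2L2 is the read-out, measured by microfluidic TaqMan qRT-PCR and normalized to three housekeeping genes. Human HepaRG cultures received test chemical for 48 h at up to 100 uM in half-log steps. Gain or loss of signal is fitted relative to 0.5% DMSO.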

[5] = read-out: succinate dehydrogenase complex iron sulfur subunit B (SDHB), SDHB (gene 6390); test: LTEA_HepaRG_SDHB: Life Technologies and Expression Analysis (LTEA) Assay for succinate dehydrogenase complex iron sulfur subunit B (SDHB) using HepaRG (AID 2283528)
How it was run: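 SDHB transcript level read by TaqMan qRT-PCR, housekeeping-normalised (ACTB, GAPDH, POLR2A), after 48 h chemical treatment of plated HepaRG cells; eight concentrations top 100 uM, half-log steps, 0.5% DMSO, duplicates; fitted both directions against DMSO.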

[6] = read-out: Signal transducer and activator of transcription 3 (Homo sapiens) (UniProt P40763); test: LTEA_HepaRG_STAT3: Life Technologies and Expression Analysis (LTEA) Assay for Signal transducer and activator of transcription (STAT3) using HepaRG (AID 2283529)
How it was run: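 Read-out is STAT3 mRNA level by qRT-PCR, normalized to three housekeeping genes, in human HepaRG liver cells treated for 48 h. Concentrations ran from 100 uM downward in half-log steps; curves were fitted for gain or loss relative to 0.5% DMSO.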

[7] = read-out: solute carrier (SLCO1B1), SLCO1B1 (gene 10599); test: LTEA_HepaRG_SLCO1B1: Life Technologies and Expression Analysis (LTEA) Assay for solute carrier (SLCO1B1) using HepaRG (AID 2283530)
How it was run: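 Human HepaRG cultures treated for 48 h with an eight-concentration half-log series topping at 100 uM; SLCO1B1 measured by qRT-PCR and fitted bidirectionally relative to DMSO.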

[8] = read-out: sulfotransferase 2A1 (SULT2A1), SULT2A1 (gene 6822); test: LTEA_HepaRG_SULT2A1: Life Technologies and Expression Analysis (LTEA) Assay for sulfotransferase 2A1 (SULT2A1) using HepaRG (AID 2283531)
How it was run: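 Gene-expression endpoint in a human liver cell line: SULT2A1 mRNA change after 48 h chemical treatment, curves fitted in both directions relative to 0.5% DMSO vehicle. Concentrations spanned eight half-log steps from 100 uM.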

[9] = read-out: Transforming Growth Factor (TGFA), TGFA (gene 7039); test: LTEA_HepaRG_TGFA: Life Technologies and Expression Analysis (LTEA) Assay for Transforming Growth Factor (TGFA) using HepaRG (AID 2283532)
How it was run: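 HepaRG (human liver line), 48 h exposure, 8 conc. half-log down from 100 uM, 0.5% DMSO vehicle, duplicates; serum-free induction medium. TGFA mRNA by TaqMan qRT-PCR, ACTB/GAPDH/POLR2A normalization; gain/loss fit vs DMSO.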

[10] = read-out: Transforming Growth Factor (TGFB1), TGFB1 (gene 7040); test: LTEA_HepaRG_TGFB1: Life Technologies and Expression Analysis (LTEA) Assay for Transforming Growth Factor (TGFB1) Transporter using HepaRG (AID 2283533)
How it was run: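 Eight-point concentration-response (max 100 uM, half-log) in HepaRG under serum-free induction conditions, 48 h. TGFB1 mRNA by qRT-PCR, housekeeping-normalized.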

Measured: AC50

Sequence of Signal transducer and activator of transcription 3 (Homo sapiens) (P40763 whole entry, looked up): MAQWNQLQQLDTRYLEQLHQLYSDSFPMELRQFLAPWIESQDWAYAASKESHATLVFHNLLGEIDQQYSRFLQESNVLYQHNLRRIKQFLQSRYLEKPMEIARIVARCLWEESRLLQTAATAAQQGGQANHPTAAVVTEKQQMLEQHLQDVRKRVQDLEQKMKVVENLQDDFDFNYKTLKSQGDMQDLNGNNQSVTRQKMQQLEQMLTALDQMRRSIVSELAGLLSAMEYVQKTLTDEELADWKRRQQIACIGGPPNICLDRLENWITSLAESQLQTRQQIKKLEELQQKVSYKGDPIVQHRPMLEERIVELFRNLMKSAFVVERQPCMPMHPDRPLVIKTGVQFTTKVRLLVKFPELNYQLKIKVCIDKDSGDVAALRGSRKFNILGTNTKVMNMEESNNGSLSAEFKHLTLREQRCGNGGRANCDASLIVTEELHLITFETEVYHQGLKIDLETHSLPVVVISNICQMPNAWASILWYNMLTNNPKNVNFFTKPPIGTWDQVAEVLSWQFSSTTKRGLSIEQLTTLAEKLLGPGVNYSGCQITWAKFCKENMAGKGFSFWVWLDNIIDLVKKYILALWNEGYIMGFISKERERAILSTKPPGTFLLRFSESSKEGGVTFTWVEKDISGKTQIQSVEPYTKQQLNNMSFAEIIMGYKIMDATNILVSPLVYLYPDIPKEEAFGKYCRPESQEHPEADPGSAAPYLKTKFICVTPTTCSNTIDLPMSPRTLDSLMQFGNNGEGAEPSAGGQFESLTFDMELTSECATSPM
Sequence of Nuclear factor erythroid 2-related factor 2 (Homo sapiens) (Q16236 whole entry, looked up): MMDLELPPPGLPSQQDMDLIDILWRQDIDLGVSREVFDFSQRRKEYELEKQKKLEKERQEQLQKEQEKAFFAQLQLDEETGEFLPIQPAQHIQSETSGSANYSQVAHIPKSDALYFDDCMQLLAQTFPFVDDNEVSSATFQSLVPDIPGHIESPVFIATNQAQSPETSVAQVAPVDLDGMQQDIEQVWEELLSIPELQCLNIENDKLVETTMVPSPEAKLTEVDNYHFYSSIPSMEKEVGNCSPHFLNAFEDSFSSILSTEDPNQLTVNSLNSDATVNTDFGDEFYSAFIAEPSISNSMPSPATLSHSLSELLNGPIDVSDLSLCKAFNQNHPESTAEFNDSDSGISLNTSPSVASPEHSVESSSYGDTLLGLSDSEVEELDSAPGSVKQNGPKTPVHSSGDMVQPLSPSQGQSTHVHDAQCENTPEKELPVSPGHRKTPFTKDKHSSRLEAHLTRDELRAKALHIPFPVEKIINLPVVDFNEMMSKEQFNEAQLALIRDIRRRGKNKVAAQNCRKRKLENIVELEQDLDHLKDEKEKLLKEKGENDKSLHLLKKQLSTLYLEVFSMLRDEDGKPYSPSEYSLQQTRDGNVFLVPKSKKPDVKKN

OCC1CO1 (stereo not given)
inactive: all assays above

CCOP(=S)(OCC)SCSCC
inactive: all assays above

Nc1ccc2ccccc2c1
active: [4] 29.8 µM
inactive: all other assays above

CCOS(=O)(=O)OCC
inactive: all assays above

CC(C)(C)OOC(C)(C)C
inactive: all assays above

CCOc1ccc(C(C)(C)COCc2cccc(Oc3ccccc3)c2)cc1
inactive: all assays above

c1ccc(OP(Oc2ccccc2)Oc2ccccc2)cc1
inactive: all assays above

CC(Cl)(Cl)C(=O)O
inactive: all assays above

O=[N+]([O-])c1ccc(Cl)c(Cl)c1
inactive: all assays above

O=C(O)C1C(C(=O)O)C2(Cl)C(Cl)=C(Cl)C1(Cl)C2(Cl)Cl (stereo not given)
inactive: all assays above

CCCN(CCC)c1c([N+](=O)[O-])cc(C(C)C)cc1[N+](=O)[O-]
active: [1] 77.4 µM | [2] 20.9 µM
inactive: all other assays above

CC(Cc1ccc(OCC(=O)O)cc1)NCC(O)c1csc(C(F)(F)F)n1 (stereo not given)
inactive: all assays above

CCCCN(CCCC)N=O
inactive: all assays above

CSC(C)(C)C=NO
inactive: all assays above

O=P(Oc1ccccc1)(Oc1ccccc1)Oc1ccccc1
active: [1] 50 µM | [2] 28.4 µM | [4] 21.2 µM | [10] 77.5 µM
inactive: all other assays above

O=C(O)C(Cl)Cl
inactive: all assays above

COCCOCCO
inactive: all assays above

CCCCc1ccccc1
inactive: all assays above

ClC1=C(Cl)C2(Cl)C3C(Cl)C(Cl)CC3C1(Cl)C2(Cl)Cl (stereo not given)
active: [10] 77 µM
inactive: all other assays above

Cc1ccc([N+](=O)[O-])cc1C
inactive: all assays above

Cc1cccc(N)c1
inactive: all assays above
